Consider 40 compounds from PubChem BioAssay (NCATS).

Results filed as inconclusive are left out. Active and inactive are the calls of the source. The call rests on the fitted dose curve; in most records, active means well fitted inhibition curve with a large enough effect; inconclusive means small, poorly fitted or top-dose-only effect; inactive means no such curve, though single readings can be large or run the other way. Where a SMILES comes first, the peptide text is derived from it. Bridges are numbered along the chain shown (N, C = ends). [ ]: non-standard residue; d: D form. hArg = N=C(N)NCCCC[C@H](N)C(=O)O; Mpa = O=C(O)CCS

This test is described as follows: qHTS assay for measurement of the activity of small molecule inhibitors on Zika virus induced Caspase-3 activity in human iPSC derived neural progenitor cells (hNPCs) (AID 1224857). Further: nearly all actives have a fitted effect of over 65% in size. The settings on record: hNPCs ZIKV-induced caspase-3/7, Caspase-Glo luminescence, 6 h; series mostly up to 45.7 µM. The text has this:
National Center for Advancing Translational Sciences [NCATS]
Johns Hopkins University School of Medicine
Increase in the Caspase-3 activity indicates an activation of apoptosis cell death pathway caused by Zika virus infection in certain types of neuronal cells including human neural progenitor cells (hNPCs), astrocytes, and astrocytoma cell line (SNB-19). This cell-based caspase-3 activity assay measures the increased caspase-3 activity in the human iPSC derived neural progenitor cells (hNPCs) after a 6-hour Zika virus infection with a luminescence readout. A decrease in the luminescence signal in this assay by small molecule treatment indicates an inhibitory effect of that small molecule on the Zika virus induced caspase-3 activity that may correlate with its effect on reduction of Zika virus caused cell death.
The medium for hNPCs consists of DMEM/F12, N2 supplement (ThermoFisher, Cat.# 17502048), NEAA (ThermoFisher, Cat. # 11140050), 2 ug/ml heparin, 2 uM cyclopamine, and B27 (ThermoFisher, Cat. # 17504044). A Caspase-Glo 3/7 assay kit (catalog number G8092; Promega, Madison, WI) was used to detect caspase-3 activity induced by Zika virus infection in human cells. The reagent mixture was reconstituted as described in the protocol from the manufacturer. Polystyrene tissue culture treated and PDL coated white plates were obtained from Greiner Bio-One (Monroe, NC). Cells were seeded in 384- or 1536-well assay plates and cultured at 37 C with 5% CO2 for 16 to 20 hours. The typical cell seeding density in the 1536-well plate assay is 350 cells/well in 3 ul medium for hNPCs in tissue culture treated plates. Compounds were added to cells and incubated for one hour before addition of ZIKV solution to cells (2 FFU/cell). After incubation at 37 C with 5% CO2 for 6 hours, the reagent mixture of Caspase-Glo 3/7 assay kit was added to each well, followed by incubation at room temperature for 30 minutes. The luminescence intensity of the assay plates was measured using a ViewLux plate reader (PerkinElmer). Data were normalized by using the cell-containing wells without ZIKV as a negative control (0% induction of caspase 3/7 activity) and wells containing ZIKV infected cells (Caspase-3 activity induced) as a positive control (100% induction of caspase 3 activity). The percentage inhibitions of the increased Caspase-3 activity by small molecule inhibitors were then calculated.
On the technique in general: Quantitative high-throughput screening tests each substance at several concentrations.
For `CC(=O)Nc1ccccc1`, the outcome was inactive.

Regarding `CC(C)C[C@@H](N)C(=O)O`, the compound was classed as inactive.

For the compound `C/C=C/C(=O)N(CC)c1ccccc1C`, the result was inactive.

For the compound `CC(C(=O)O)c1ccc2c(c1)Cc1cccnc1O2` (stereo not given), the call was inactive.

For `CCOC(N)=O`, the call was inactive.

On to `Cc1cc(C)c(NC(=O)CN(CC(=O)O)CC(=O)O)c(C)c1Br`, for which the outcome was inactive.

In the case of `Cc1cc(=O)[nH]c(=S)[nH]1`, the result was inactive.

As for `CCCCCC(C)N` (stereo not given), the compound was called inactive.

As for `NNC(=O)CP(=O)(c1ccccc1)c1ccccc1`, the call was inactive.

Consider `CCOC(=O)[C@H](CCc1ccccc1)N[C@@H](C)C(=O)N1CCC[C@H]1C(=O)O`, for which the result was inactive.

Take `COc1ccccc1OCC(O)CO` (stereo not given): the compound was called inactive.

Consider `NC(=O)CC[C@@H](N)C(=O)O`, for which the call was inactive.

Turning to `CCCCCCCCCCCCCCCCN`, the outcome was inactive.

Turning to `FC(F)(F)C(Cl)Br` (stereo not given), the call was inactive.

As to `Cc1ccc(S(=O)(=O)NC(=O)NC2CCCCC2)cc1`, the compound was called inactive.

Regarding `O=C(NCN1CCOCC1)c1cnccn1`, the outcome was inactive.

In the case of `CCCNC(C)C(=O)Nc1c(C)csc1C(=O)OC` (stereo not given), the call was inactive.

For `OC(CCN1CCCC1)(c1ccccc1)C1CCCCC1` (stereo not given), the compound was classed as inactive.

Regarding `O=C(O)CCCc1ccccc1`, the result was inactive.

Consider `CC1(C)S[C@@H]2[C@H](N=CN3CCCCCC3)C(=O)N2[C@H]1C(=O)O`, for which the call was inactive.

On to `C=CCOc1ccccc1OCC(O)CNC(C)C` (stereo not given), for which the compound was called inactive.

For the compound `CC1CC(OC(=O)c2ccccc2O)CC(C)(C)C1` (stereo not given), the outcome was inactive.

For the compound `O=C(NCC(O)CO)c1c(I)c(C(=O)NCC(O)CO)c(I)c(N(CCO)C(=O)CO)c1I` (stereo not given), the compound was classed as inactive.

As for `O=C1c2ccccc2C(=O)C1c1ccc(Br)cc1`, the result was inactive.

`NCC1CCC(C(=O)Oc2ccc(CCC(=O)O)cc2)CC1` (stereo not given): the compound was classed as inactive.

As for `O=C(NCCCN1CCOCC1)c1ccc(Cl)cc1`, the compound was called inactive.

For the compound `COc1ccc(-c2cc(=O)c3c(O)cc(O[C@@H]4O[C@H](CO[C@@H]5O[C@@H](C)[C@H](O)[C@@H](O)[C@H]5O)[C@@H](O)[C@H](O)[C@H]4O)cc3o2)cc1O`, the outcome was inactive.

For `NC(=O)[C@@H]1CSSCCC(=O)N[C@@H](CCCCN=C(N)N)C(=O)NCC(=O)N[C@@H](CC(=O)O)C(=O)N[C@@H](Cc2c[nH]c3ccccc23)C(=O)N2CCC[C@H]2C(=O)N1` ([Mpa][hArg]GDWPC-NH2; disulfide 1-7), the compound was classed as inactive.

In the case of `CC(CN(C)C)C(C)(O)Cc1ccc(Cl)cc1` (stereo not given), the outcome was inactive.

Take `CCS(=O)(=O)CCn1c([N+](=O)[O-])cnc1C`: the compound was called inactive.

With `Cc1c(NC(=O)c2cccnc2)c(=O)n(-c2ccccc2)n1C`, the call was inactive.

Turning to `CCCCOC(=O)c1ccc(N)cc1`, the outcome was inactive.

Regarding `COc1ccccc1Oc1c(NS(=O)(=O)c2ccc(C(C)(C)C)cc2)nc(-c2ncccn2)nc1OCCO`, the compound was called inactive.

As to `COc1ccc(C(=O)NCc2ccc(OCCN(C)C)cc2)cc1OC`, the compound was called inactive.

As for `O=C(O)CCCCC1CCSS1` (stereo not given), the result was inactive.

For `CCCCCCCCCCCCCCCCCCO`, the result was inactive.

For `Cc1cc(NC(=O)C2=C(O)c3ccccc3S(=O)(=O)N2C)no1`, the outcome was inactive.

Turning to `CN[C@@H]1[C@H](O)[C@H](NC)[C@H]2O[C@@]3(O)C(=O)C[C@@H](C)O[C@H]3O[C@@H]2[C@H]1O`, the result was inactive.

Take `CC1(C)S[C@@H]2[C@H](NC(=O)C(C(=O)O)c3ccccc3)C(=O)N2[C@H]1C(=O)O` (stereo not given in full): the compound was classed as inactive.

With `CNCc1ccccc1`, the compound was classed as inactive.
